The values that follow come from the supplement of paper PMC13172266.

Structures can show the parent of a compound that is named as a salt.

One experiment concerns U2932 parental. The experiment in a line: cell proliferation relative to vehicle (% of vehicle); higher = less growth inhibition. The following applies: 50 nM; 72 h. In short, it runs like this:
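Each of 348 targeted inhibitors was tested at 500 nM or 50 nM for 72 h on U2932 cells, both parental and two clones resistant to an ETS-targeting agent. Readout was by MTT with absorbance read on a Cytation 3. Proliferation appears as percent of proliferating cells relative to vehicle (DMSO).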
As to `Oc1cccc(-c2nc(N3CCOCC3)c3oc4ncccc4c3n2)c1`, the cell proliferation turned out to be 92.1. For the compound `C#Cc1cccc(Nc2ncnc3cc(OC)c(OCCCCCCC(=O)NO)cc23)c1`, the cell proliferation amounted to 89.5. Regarding `CC1(C)CCC(c2ccc(Cl)cc2)=C(CN2CCN(c3ccc(C(=O)NS(=O)(=O)c4ccc(N[C@H](CCN5CCOCC5)CSc5ccccc5)c(S(=O)(=O)C(F)(F)F)c4)cc3)CC2)C1` [ABT-263 (Navitoclax)], the cell proliferation was 91.5. On to `COc1ccc(-c2ccc3c(N4CCOCC4)nc(N4C[C@@H](C)O[C@@H](C)C4)nc3n2)cc1CO`, for which the cell proliferation was 91.4.

`CCN(CC)CCCC(C)Nc1ccnc2cc(Cl)ccc12` (centres undefined) [Chloroquine Phosphate]: the cell proliferation was determined as 94.1.

Still in this experiment, the particulars now being: 500 nM; 72 h.
Turning to `O=C(NCc1ccncc1)C12CC3CC(C1)CC(c1ccc(Cl)cc1)(C3)C2`, the cell proliferation came out at 98.2. The same measure, in the same setting: in the case of `Cc1csc(-c2nnc(Nc3ccc(Oc4ncccc4-c4ccnc(N)n4)cc3)c3ccccc23)c1` it was 61.8; in that of `CCS(=O)(=O)N1CC(CC#N)(n2cc(-c3ncnc4[nH]ccc34)cn2)C1`, 105. The same measure, in the same setting: in the case of `COc1ccc(-c2ccc3c(N4CCOC[C@@H]4C)nc(N4CCOC[C@@H]4C)nc3n2)cc1CO` it was 35.1. The same measure, in the same setting: as for `CCOc1ccc(Cc2cc([C@@H]3O[C@H](CO)[C@@H](O)[C@H](O)[C@H]3O)ccc2Cl)cc1` [Dapagliflozin], the figure is 96.2; as for `CC(=O)O[C@@]12CO[C@@H]1C[C@H](O)[C@@]1(C)C(=O)[C@H](O)C3=C(C)[C@@H](OC(=O)[C@H](O)[C@@H](NC(=O)OC(C)(C)C)c4ccccc4)C[C@@](O)([C@@H](OC(=O)c4ccccc4)[C@H]21)C3(C)C` [Docetaxel], 9.31; as for `O=C(Nc1cccc(Nc2ncc(Br)c(NCCc3cnc[nH]3)n2)c1)N1CCCC1`, 68.1. Regarding `Nc1ccccc1NC(=O)c1ccc(CNC(=O)OCc2cccnc2)cc1` [Entinostat (MS-275)], the cell proliferation is 66.2. The same measure, in the same setting: in the case of `CC1(C)CCC(CN2CCN(c3ccc(C(=O)NS(=O)(=O)c4ccc(NCC5CCOCC5)c([N+](=O)[O-])c4)c(Oc4cnc5[nH]ccc5c4)c3)CC2)=C(c2ccc(Cl)cc2)C1` it was 66.9. Still for that read-out and setting: as for `O=C(O)C(Cc1c[nH]c2ccccc12)N1C(=O)c2ccccc2C1=O` (centres undefined), the figure is 96.1; as for `Cc1cnc(-c2ccccc2C(C)C)nc1NCc1ccc(-n2ccnn2)cc1`, 98.5; as for `CCc1ccc(/C=C2/SC(=S)NC2=O)cc1`, 104. Same read-out and setting: in the case of `O=C(Cc1ccc(-c2ccc(OCCN3CCOCC3)cc2)cn1)NCc1ccccc1` it was 9.55; in that of `C/C(=C\C(=O)Nc1ccccc1C(=O)O)c1ccc2ccccc2c1`, 102. Regarding `CN1CCC(CNc2ccc3ncc(-c4cccc(OC(F)(F)F)c4)n3n2)CC1` [SGI-1776 free base], the cell proliferation was 94.1. `Cc1cn([C@H]2O[C@@H](CO)[C@H](O)[C@H]2F)c(=O)[nH]c1=O` [Clevudine]: the cell proliferation came out at 96.8. Take `CNC(=O)c1cccc(-c2ccc3c(N4CCOC[C@@H]4C)nc(N4CCOC[C@@H]4C)nc3n2)c1`: the cell proliferation amounted to 46.4. Still for that read-out and setting: as for `CCCCCCCCc1ccc(CCC(N)(CO)CO)cc1` [Fingolimod (FTY720) HCl], the figure is 94.8; as for `COC1=CC(c2cc3ccccc3[nH]2)=N/C1=C\c1[nH]c(C)cc1C` [Obatoclax Mesylate (GX15-070)], 2.95.

For `O=c1[nH]nc(Sc2ncc([N+](=O)[O-])s2)n1-c1ccc2c(c1)OCCO2`, the cell proliferation amounted to 99.3.

Turning to `CN(NC(=O)CC(=O)NN(C)C(=S)c1ccccc1)C(=S)c1ccccc1` [Elesclomol (STA-4783)], the cell proliferation was -1.37. Consider `C[C@@H]1CN(CC(=O)Nc2ccc3c(c2)Cc2cccc(-c4cc(=O)cc(N5CCOCC5)o4)c2S3)C[C@H](C)O1`, for which the cell proliferation turned out to be 111. On to `Nc1nc(F)nc2c1ncn2[C@@H]1O[C@H](COP(=O)(O)O)[C@@H](O)[C@@H]1O` [Fludarabine Phosphate], for which the cell proliferation worked out at 93.7. As to `CC/C(=C(\c1ccccc1)c1ccc(OCCN(C)C)cc1)c1ccccc1` [Tamoxifen Citrate], the cell proliferation was 79.1. The same measure, in the same setting: in the case of `O=C(O)CC[C@H]1CC[C@@](c2cc(F)ccc2F)(S(=O)(=O)c2ccc(Cl)cc2)CC1` it was 93.2; in that of `CCn1c2ccccc2c2cc(Nc3ccnc(NCCCN4CCOCC4)n3)ccc21`, 91.7. The same measure, in the same setting: in the case of `O=C(/C=C\n1cnc(-c2cc(C(F)(F)F)cc(C(F)(F)F)c2)n1)NNc1cnccn1` it was 44.1; in that of `CCN(CC)CCNC(=O)c1c(C)[nH]c(/C=C2\C(=O)Nc3ccc(F)cc32)c1C` [Sunitinib Malate], 104; in that of `N#Cc1c(Oc2ccc(F)c(NC(=O)Cc3cccc(C(F)(F)F)c3)c2)ccc2nc(NC(=O)C3CC3)sc12`, 98.6.
